{
  "source": "the OligoGym collection",
  "data": [
    {"target": "SLMAP", "test": "pooled miR-30 sensor sort-seq; sequence = guide strand", "conditions": "shRNA", "values": [
      {"sequence": "ATACTCTTTCTGCACATCCTTT", "sensor-assay potency score (higher = more potent)": -0.952},
      {"sequence": "TTTGTTTACTTGTTCTAGCTAG", "sensor-assay potency score (higher = more potent)": 0.257},
      {"sequence": "TAAGAGTCTATCTTCATCTATT", "sensor-assay potency score (higher = more potent)": -0.538},
      {"sequence": "TAACTTTCCGTGTATTCTCTGT", "sensor-assay potency score (higher = more potent)": -0.472},
      {"sequence": "TTCACTGTCCTTCTCCTCCCGG", "sensor-assay potency score (higher = more potent)": -0.623},
      {"sequence": "TCAACTTCTCTAGTTCACCTTG", "sensor-assay potency score (higher = more potent)": 0.0522},
      {"sequence": "TTGAAGATAAAACTTGCCCGTC", "sensor-assay potency score (higher = more potent)": 0.116},
      {"sequence": "TTCATCTCTAGTACTTGTGATT", "sensor-assay potency score (higher = more potent)": -0.717}
    ]},
    {"target": "SMAD4", "test": "pooled miR-30 sensor sort-seq; sequence = guide strand", "conditions": "shRNA", "values": [
      {"sequence": "TTAGCAACCAACCTTGTGCCTA", "sensor-assay potency score (higher = more potent)": -0.621},
      {"sequence": "TAACTCTGTACAAAGACCGCGT", "sensor-assay potency score (higher = more potent)": 0.679},
      {"sequence": "TTCCAGGTGATACAACTCGTTC", "sensor-assay potency score (higher = more potent)": -1.63},
      {"sequence": "TTACTTGTTGGTGTATTCGTAA", "sensor-assay potency score (higher = more potent)": -0.078},
      {"sequence": "TTGTATTTTGTAGTCCACCATC", "sensor-assay potency score (higher = more potent)": -1.39},
      {"sequence": "TAGAATGATATACATATCGATG", "sensor-assay potency score (higher = more potent)": -1.35},
      {"sequence": "TTAGGTAGAGTGACGCTGCTTT", "sensor-assay potency score (higher = more potent)": 0.626},
      {"sequence": "TTTGAATTGAATGTCCTTCAGT", "sensor-assay potency score (higher = more potent)": -0.388},
      {"sequence": "TTAACTTTGAGAACTTCTCTGC", "sensor-assay potency score (higher = more potent)": 0.783},
      {"sequence": "TTACAATACATTATTAACTTAC", "sensor-assay potency score (higher = more potent)": -0.987},
      {"sequence": "TTCTTAGCAACCAACCTTGTGC", "sensor-assay potency score (higher = more potent)": -0.338},
      {"sequence": "TACATTCCAACTGCACACCTTT", "sensor-assay potency score (higher = more potent)": -0.752}
    ]},
    {"target": "SMC2", "test": "pooled miR-30 sensor sort-seq; sequence = guide strand", "conditions": "shRNA", "values": [
      {"sequence": "TTTTTGTATTCATACATCCTGG", "sensor-assay potency score (higher = more potent)": -0.581},
      {"sequence": "TTTGATTCTCAGTTCATCCTGA", "sensor-assay potency score (higher = more potent)": 0.766},
      {"sequence": "TCTACCACCAATAACCACCTGC", "sensor-assay potency score (higher = more potent)": 0.664},
      {"sequence": "TTGTTTATTCTTTAATTCCTGT", "sensor-assay potency score (higher = more potent)": -0.411},
      {"sequence": "TTCTATTCCAGTTCTTCTCTGG", "sensor-assay potency score (higher = more potent)": 0.3},
      {"sequence": "TTCATTTACAGCTTCAAGCTGT", "sensor-assay potency score (higher = more potent)": 0.444},
      {"sequence": "TTCTAGAGCTTCTTGATCCTTC", "sensor-assay potency score (higher = more potent)": 0.175},
      {"sequence": "TTCTGGTTTATATTCAACCAAG", "sensor-assay potency score (higher = more potent)": -1.67},
      {"sequence": "TAATTCTTCTTGTTGCTTGTGA", "sensor-assay potency score (higher = more potent)": 0.551},
      {"sequence": "TTGCATTGTTGAACATACCTTC", "sensor-assay potency score (higher = more potent)": 0.529},
      {"sequence": "TTGAGTTCTTGAAACTTGGTTA", "sensor-assay potency score (higher = more potent)": 0.137},
      {"sequence": "TACTTTGGTATCTTCAGCCAGC", "sensor-assay potency score (higher = more potent)": -0.418}
    ]},
    {"target": "SMC5", "test": "pooled miR-30 sensor sort-seq; sequence = guide strand", "conditions": "shRNA", "values": [
      {"sequence": "TTGATCTAGTTCAACTTTCTTT", "sensor-assay potency score (higher = more potent)": -0.0143},
      {"sequence": "TTCATTGTCTTTGTGCTCCAGA", "sensor-assay potency score (higher = more potent)": 0.694},
      {"sequence": "TAAATCTAAATGTCGCTTCCGT", "sensor-assay potency score (higher = more potent)": 0.849},
      {"sequence": "TTTATTGTCACGAACCTCTTTG", "sensor-assay potency score (higher = more potent)": -0.041},
      {"sequence": "TTGATTTCATCAACTACTCTGA", "sensor-assay potency score (higher = more potent)": 0.124},
      {"sequence": "TTTCCTTTCTATAACATCTTGC", "sensor-assay potency score (higher = more potent)": 0.304},
      {"sequence": "TTCTATAACATCTTGCTTCTGT", "sensor-assay potency score (higher = more potent)": 0.581},
      {"sequence": "TTCTCTTTTTGTATATTCCTGA", "sensor-assay potency score (higher = more potent)": -0.0732}
    ]}
  ]
}
